# Only some compounds are listed: those with a hit (about 11% of all), similar ones and a draw of the others.
# L3MBTL1 inh-1 = blocks human L3MBTL1. AlphaScreen L3MBTL1–H3K9me1 peptide binding. Potency, µM (highest dose often 57.1 µM), inactives show at the top dose activity, negative = inhibition, most hits filed as inhibitors. Q9Y468. actives 0.66% (n = 230,000). AID 485360; also: % is scaled to controls: 0 for no effect and ±100 for the full control effect; nearly all actives have a fitted effect of over 60% in size
#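 L3MBTL1 (50 nM) pre-complexed 30 min with biotinylated H3(1-15)K9me1 peptide (75 nM), then compounds added for 30 min at room temperature; AlphaScreen streptavidin donor/nickel chelate acceptor beads (10 ug/mL final) read after 30 min dark incubation.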
# BAZ2B inh = blocks human BAZ2B. AlphaScreen BAZ2B-H3K14Ac peptide displacement. Potency, µM (highest dose often 114 µM), without a hit: at the highest dose activity change, negative = inhibition, most hits filed as inhibitors. actives 4.4% (n = 360,000). AID 504333; also: % is scaled to controls: 0 for no effect and ±100 for the full control effect; nearly all actives have a fitted effect of over 60% in size
#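 Multi-concentration screen (max 110 uM) measuring displacement of acetylated histone H3 peptide from BAZ2B by AlphaScreen, using 50 nM protein, 50 nM peptide and 10 ug/mL streptavidin donor plus Ni-chelate acceptor beads.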
# HP1b chromo inh = blocks HP1-beta chromodomain binding to methylated histone tails | actives 0.56% (n = 390,000) | Potency, µM (series often up to 114 µM), for inactives: at the highest dose activity change, negative = inhibition, usual class: inhibitors | AlphaScreen HP1-beta / biotin-H3K9me3 peptide binding | AID 540317 | P83916; also: nearly all actives have a fitted effect of over 70% in size
#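 HP1-beta protein (50 nM final) preincubated 30 min at room temperature with biotinylated H3(1-18)K9me3 peptide (50 nM) in PBS pH 7.4, 0.01% Tween-20, then compound added for 30 min. AlphaScreen streptavidin donor/nickel chelate acceptor beads (10 ug/mL final), 30 min dark, luminescence read.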
# G9a block = inhibitors of human histone lysine methyltransferase G9a; Q96KQ7; G9a H3K9 monomethylation, AlphaScreen, 2 h; Potency, µM (series often up to 102 µM), for inactives: top-dose activity, negative = inhibition, usual class: inhibitors; actives 8.8% (n = 350,000); AID 504332; also: % is scaled to controls: 0 for no effect and ±100 for the full control effect; nearly all actives have a fitted effect of over 75% in size
#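 Step 1: enzyme (final 20 nM) with compound, 15 min RT. Step 2: substrate peptide 500 nM and SAM 20 uM, 2 h RT. Step 3: anti-H3K9me1 antibody and AlphaScreen beads, 10 min, then plate read.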
# JMJD2A Tudor = inhibitors of human JMJD2A Tudor domain | O75164 | AlphaScreen JMJD2A-Tudor / H3K4me3 peptide binding | Potency, µM (titrated, usually from 114 µM), inactives show at the top dose activity change, negative = inhibition, hits mostly inhibitors | actives 4.4% (n = 390,000); also: % is scaled to controls: 0 for no effect and ±100 for the full control effect; nearly all actives have a fitted effect of over 50% in size
# Target sequence (O75164 whole entry, looked up, the tested form may be a part): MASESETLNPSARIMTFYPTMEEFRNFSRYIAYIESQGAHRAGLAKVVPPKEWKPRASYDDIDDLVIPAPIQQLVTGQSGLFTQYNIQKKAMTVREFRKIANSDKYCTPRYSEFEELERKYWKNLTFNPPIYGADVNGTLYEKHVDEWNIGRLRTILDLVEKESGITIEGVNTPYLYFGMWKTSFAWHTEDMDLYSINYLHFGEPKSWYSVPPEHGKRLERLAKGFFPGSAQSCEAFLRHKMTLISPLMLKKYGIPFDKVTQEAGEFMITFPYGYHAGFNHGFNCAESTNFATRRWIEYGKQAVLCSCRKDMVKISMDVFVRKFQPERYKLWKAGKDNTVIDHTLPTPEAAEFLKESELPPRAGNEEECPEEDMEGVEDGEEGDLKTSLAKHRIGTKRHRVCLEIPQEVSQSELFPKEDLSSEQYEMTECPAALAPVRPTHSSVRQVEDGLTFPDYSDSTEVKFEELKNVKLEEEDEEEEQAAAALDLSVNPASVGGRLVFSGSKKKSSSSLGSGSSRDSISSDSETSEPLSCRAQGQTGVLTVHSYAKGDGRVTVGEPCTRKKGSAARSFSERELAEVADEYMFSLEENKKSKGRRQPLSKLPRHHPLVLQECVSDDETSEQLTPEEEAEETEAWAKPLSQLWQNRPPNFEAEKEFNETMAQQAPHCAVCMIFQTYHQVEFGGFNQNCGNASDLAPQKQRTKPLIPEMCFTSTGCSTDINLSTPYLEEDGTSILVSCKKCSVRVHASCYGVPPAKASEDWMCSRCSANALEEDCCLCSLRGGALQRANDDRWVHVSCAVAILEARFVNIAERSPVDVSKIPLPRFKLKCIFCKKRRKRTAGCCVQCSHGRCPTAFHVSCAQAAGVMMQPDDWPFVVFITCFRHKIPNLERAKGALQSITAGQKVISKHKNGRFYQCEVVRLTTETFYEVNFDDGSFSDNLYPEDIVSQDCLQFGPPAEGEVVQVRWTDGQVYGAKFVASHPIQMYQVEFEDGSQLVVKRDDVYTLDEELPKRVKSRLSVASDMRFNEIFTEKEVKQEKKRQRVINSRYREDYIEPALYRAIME
# L3MBTL1 inh-2 = L3MBTL1 binding inhibition validated; shares compounds with L3MBTL1 inh-1; L3MBTL1 methyl-lysine binding inhibition, biochemical qHTS; Potency, µM, usual class: inhibitors; actives 91% (n = 500); also: nearly all actives have a fitted effect of over 70% in size
# L3MBTL1 ctr = AlphaScreen signal inhibition, L3MBTL1 hit counter-screen; shares compounds with L3MBTL1 inh-1; AlphaScreen counterscreen, signal inhibition; Potency, µM (highest dose often 57.1 µM), inactives show top-dose activity change, negative = inhibition, most hits filed as inhibitors; 500 tested, under 10 active; AID 602224; also: 0% is about no effect
# * hit, by the source's call; ? = inconclusive; . = no result given; [ ] = dose if it differs, or a comment. Calls follow the shape of the dose curve; as a rule, active = well fitted curve in the direction sought with a large enough effect; inconclusive = small, poorly fitted or top-dose-only effect, or another doubt; inactive = no such curve, though single readings can be large; an effect the other way counts as inactive or inconclusive. Potency is read from the fitted curve at half-maximal effect.
SMILES,L3MBTL1 inh-1,BAZ2B inh,HP1b chromo inh,G9a block,JMJD2A Tudor,others
C(=C\c1ccccc1)/C=N/N1CCN(Cc2ccccc2)CC1,-15.8%,35.5µM*,?,44.7µM*,50.1µM*,
CC(C)CN1C(=O)c2ccccc2C1(O)Cc1ccccc1 (stereo not drawn),31.0%,21.3%,50.4%,8.91µM*,4.6%,
Cc1nnc(NC2=NCCC2)o1,-1.4%,79.4µM*,40.7%,9.2%[12.7 µM],1.0%,
Cc1nnc(SCC(=O)N(C)CC(=O)Nc2ccccc2Cl)s1,-12.2%,9.0%,19.5%,50.1µM*,-3.0%,
COC(=O)/C(C#N)=C/c1ccc(OC(=O)c2ccccn2)cc1,15.8µM*,7.08µM*,43.7%,7.94µM*,8.91µM*,L3MBTL1 inh-2=?;L3MBTL1 ctr=-0.5%
O=C(N/N=C\c1cccnc1)c1cc(-c2ccc(Cl)s2)[nH]n1,15.0%,50.1µM*,-8.0%,31.6µM*,56.2µM*,
Cn1c(SCC(=O)N/N=C/c2ccco2)nc2ccccc21,-0.8%,-26.3%,38.8%,-3.1%,-9.3%,
COC(=O)c1ccc(SC2CCCCC2)c([N+](=O)[O-])c1,-11.3%,?,-20.9%,15.8µM*,?,
CC(=O)c1cc(-c2ccccc2)n(CCC(=O)NC(C)c2ccccc2)c1C (stereo not drawn),.,?,15.1%,-34.4%[59 µM],-22.8%,
Cc1cccc(OCc2cc(=O)n3c(-c4ccccc4)csc3n2)c1C,.,-22.1%,32.4%,9.3%[59 µM],-18.5%,
CCOc1ccc(CN(C)CC(=O)Nc2ccc3c(c2)CCC3)cc1OC,-5.5%,-17.2%,8.3%,-0.3%,-16.9%[57.1 µM],
CN1CCN(C2=C(Cl)C(=O)N(c3ccc(Cl)cc3)C2=O)CC1,-7.2%,.,25.7%,5.01µM*,39.8µM*,
CN(C)CCN(C(=O)c1ccc(S(=O)(=O)N(C)c2ccccc2)cc1)c1nc2cc3c(cc2s1)OCO3,.,39.8µM*,-14.3%,35.5µM*,?,
O=C(Oc1c(CN2CCOCC2)cc(Cl)c2cccnc12)c1ccc(F)cc1,?,20µM*,-2.1%,6.7%[59 µM],22.4µM*,
CCN(CC)CCCn1c(=S)[nH]c2ncccc2c1=O,.,-8.7%,?,50.1µM*,8.91µM*,
Cc1noc(C)c1S(=O)(=O)N(C)C[C@H]1Oc2ccc(NC(=O)NC(C)C)cc2C(=O)N([C@H](C)CO)C[C@@H]1C,45.6%,.,29.7%,.,-9.9%,
COC(=O)c1cccc(/C=N/NC(N)=S)c1O,?,4.47µM*,34.3%,-0.9%,?,
CC(C)(C)OC(=O)N1CCC(c2c(C(=O)NCc3ccc4c(c3)OCO4)cnn2-c2ccc(F)cc2F)CC1,.,5.0%[57.1 µM],15.8%,-8.2%[59 µM],-9.1%,
CC1=NN(c2ccc(N)cc2)C(=O)C1,.,?,6.8%,8.91µM*,-14.5%[11.4 µM],
CCCCC(=O)NC(=S)NNC(=O)CC,19.3%,17.8%,50.9%,7.08µM*,6.9%[11.4 µM],
Cc1c(Cl)cnc(NC(=O)COC(=O)c2ccc3ncsc3c2)c1Cl,?,50.1µM*,0.0%,?,?,
Cc1c(/C=C2\SC(=O)N(CC(=O)Nc3ccc4c(c3)OCO4)C2=O)c2ccccc2n1C,-5.0%,-33.1%[57.1 µM],-11.3%,16.8%,-26.2%,
CCN1C(=O)CC(Sc2ccccc2C(=O)O)C1=O (stereo not drawn),.,?,17.1%,?,-13.2%,
CCc1ccc(OCC(=O)NCC(c2ccc(OC)cc2)N2CCOCC2)cc1 (stereo not drawn),.,-12.6%,16.4%,-5.4%[59 µM],-15.2%,
O=C(Nc1ccc(Cl)cc1)Nc1ccccc1Sc1ncc([N+](=O)[O-])s1,.,28.2µM*,7.8%,.,?,
SMILES,L3MBTL1 inh-1,BAZ2B inh,HP1b chromo inh,G9a block,JMJD2A Tudor,others
Cc1cc(C)c2c(c1)C1C=CCC1C(c1ccc(S(=O)(=O)N3CCOCC3)cc1)N2 (stereo not drawn),-3.5%,-12.2%,15.1%,8.91µM*,-16.2%,
CCn1c(SCC(=O)N/N=C/c2ccc(C)o2)nnc1-c1ccc(C(C)(C)C)cc1,-6.2%,-35.7%,9.2%,?,?,
CCc1ccc(S(=O)(=O)NCc2ccc3c(c2)CCN3C(=O)c2ccc(C)cc2)cc1,.,-2.5%,12.7%[57 µM],10.2%[59 µM],-14.9%,
O=C(Nc1cccc(C(F)(F)F)c1)c1cc2nc(-c3ccccc3)cc(C(F)(F)F)n2n1,.,3.9%,27.9%,-4.5%[59 µM],-4.2%,
CC(C)(CN1CCCC1)NS(=O)(=O)c1ccc(Cl)cc1,.,5.5%,0.2%,4.6%[12.7 µM],0.0%,
Cc1ccc(NC(=O)Nn2cnnc2)c(C)c1,.,-3.2%,8.9%,-10.7%,7.8%,
Cc1nn(-c2ccccc2)c2c1cc1c(=O)n(C)c(=O)nc-1n2-c1cccc(Cl)c1,.,.,69.2%,8.0%[59 µM],8.3%,
O=C(CCCSc1ccccc1)Nc1nc(-c2ccco2)c(-c2ccco2)s1,22.4µM*,22.4µM*,28.2µM*,?,39.8µM*,L3MBTL1 inh-2=23.8*;L3MBTL1 ctr=?
CCOC(=O)CC1Sc2ccccc2NC1=S (stereo not drawn),-16.9%,-33.2%,14.7%,44.7µM*,-8.2%,
COc1ccccc1C(=O)c1c(N)c(-c2nc(-c3ccccc3)cs2)c2ccccn12,.,-0.3%,33.4%,-5.6%[59 µM],-10.7%,
Oc1ccc(C2=Nn3c(nnc3-c3ccco3)SC2)cc1O,25.1µM*,?,?,12.6µM*,44.7µM*,L3MBTL1 inh-2=9.47*;L3MBTL1 ctr=5.3%
CN1CCN(c2ncc3nc(-c4ccccc4)c(=O)n(C4CC4)c3n2)CC1,.,.,.,13.2%[0.501 µM],.,
CCCCn1cc(S(=O)(=O)c2ccc(C)c(C)c2)c(=O)c2cc(F)c(N(CC)CC)cc21,.,2.9%,9.5%,5.2%[59 µM],-12.5%,
COc1ccc(/C=N/NC(=O)CCn2cnc(-c3ccccc3)c2-c2ccccc2)cc1,-7.8%,25.1µM*,?,?,20µM*,
Cc1ccc(S(=O)(=O)N2CN(Cc3ccco3)c3nc4ccccc4nc32)cc1C,-4.6%,-24.1%,15.3%,31.6µM*,-22.3%,

# Assay outcomes from PubChem.
